Each structure is given as a SMILES string. Out of some 64,000 compounds screened, about 220 (0.34%) were called active. This excerpt belongs to a sample that is enriched for actives. A number with no mark means an inactive call.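 Rule for the calls: active = inhibition above 50%; inactive = the rest.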

The target in this test is Heat shock protein HSP 90-alpha (Homo sapiens) (UniProt P07900). In words: Hsp90 geldanamycin-site probe displacement – cell lysate, fluorescence polarization, NCI-N417 lysate, primary screen (AID 429).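 Note: 0% = tracer plus lysate wells and 100% = tracer alone without lysate.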 The settings on record: NCI-N417 lysate Hsp90, Cy3B-geldanamycin FP displacement; at 30 µM; active compounds read high.
In the case of `O=c1cc(CSc2ccc(Cl)cc2)nc(N2CCOCC2)[nH]1`, the inhibition was -2.37%.

`COc1cccc(CN2C(=O)CCC2(C)C(=O)NC2CCCCCC2)c1` (configuration not stated): the inhibition was -0.1%.

Turning to `Cc1ccnc(N2C(=O)c3ccccc3C2Nc2ccc3c(c2)OCCO3)c1` (configuration not stated), the inhibition is 1.75%.

For `C=C(C)c1cccc(C(C)(C)NC(=O)N2CCN(c3ncccn3)CC2)c1`, the inhibition is 1.26%.

`CSCCC(NS(=O)(=O)/C=C/c1ccccc1)C(=O)N1CCC(C)CC1` (configuration not stated): the inhibition was 0.46%.

In the case of `CCn1cc(C(=O)N2CC=C(c3ccccc3)CC2)c(=O)c2ccc(C)nc21`, the inhibition is -3.28%.

As for `CC(=O)N1CCC(C(=O)Nc2nc(-c3ccccc3)ns2)CC1`, the inhibition was -2.79%.

`Cn1cccc1C1(C(F)(F)F)NCCNC1=O` (configuration not stated): the inhibition was -0.05%.

Consider `O=C(O)CCC(=O)Nc1ccc(N2CCOCC2)cc1`, for which the inhibition was 8.24%.

On to `COc1cc(N=C2C=CC(=O)C=C2)c2ncccc2c1`, for which the inhibition is 3.25%.

Regarding `COc1ccccc1NC(=O)CSc1nnc(Cn2nnc(-c3ccccc3)n2)n1-c1ccccc1`, the inhibition was 2.15%.

As to `CCC/C(O)=C1\C(=O)CC(C)(C)CC1=Nc1ccccc1OC`, the inhibition is -4.54%.

As to `CC1CN(c2cc(=O)n(-c3cccc(Br)c3)c(=O)[nH]2)CC(C)O1` (configuration not stated), the inhibition was 1.65%.

On to `Cc1nn(-c2ccccc2)c(C)c1C(=O)OCC(=O)NC(=O)NC1CCCCC1`, for which the inhibition is -2.89%.

For the compound `COc1ccc(-c2nc(CS(=O)CC(=O)NCc3ccccn3)c(C)o2)cc1` (configuration not stated), the inhibition was 71.4% (active).

For `O=c1nc2s/c(=C\c3ccco3)c(=O)n2nc1Cc1ccccc1`, the inhibition is -6.3%.

For the compound `N#C/C(=C\c1ccc(O)c(O)c1)C(=O)NCc1ccccc1`, the inhibition was 77.1% (active).

As for `Cc1ccc(S(=O)(=O)N(C)CC(=O)NC2CCCC2)cc1`, the inhibition is -0.25%.

In the case of `Cc1nc2ccc(S(=O)(=O)NCC(=O)O)cc2s1`, the inhibition was -1.11%.

For the compound `COC(=O)Cc1csc(Nc2c(C)n(C)n(-c3ccccc3)c2=O)n1`, the inhibition is -1.47%.

In the case of `CC(C)C1C2=C(CC(C)(C)CC2=O)ON1c1ccccc1` (configuration not stated), the inhibition is -1.36%.

Turning to `O=C(O)CCC(=O)NCc1ccc2[nH]c3c(c2c1)CCCC3`, the inhibition was 62.8% (active).

As for `NC(=O)C1=CN(C2OC(COP(=O)(O)OP(=O)(O)OC[C@H]3O[C@@H](n4cnc5c(N)ncnc54)C(OP(=O)(O)O)[C@H]3O)C(O)C2O)C=CC1` (some centres not stated), the inhibition was -0.66%.

In the case of `COc1ccccc1NC1=NC(c2ccc(Cl)cc2)N=C(N)N1` (configuration not stated), the inhibition was 1.36%.

As for `Cc1coc2c(O)cc3c(c12)OC1(N2CCCCC2)C(=O)NCCCC31` (configuration not stated), the inhibition was 96.8% (active).

As for `CCC(CC)C(=O)Nc1cc(C(=O)OC)cc(C(=O)OC)c1`, the inhibition is -13.5%.

`Cn1c(=O)c2c(nc(SCC(=O)Nc3ccccc3N3CCCCC3)n2C)n(C)c1=O`: the inhibition was -1.91%.

As for `CCOC(=O)C1=C(CC)Nc2ccccc2N=C1NC(=O)c1cccc(S(=O)(=O)N2CCCC2)c1`, the inhibition is -3.82%.

Take `CC1OC2C(OC1C)N(S(C)(=O)=O)CCN2S(C)(=O)=O` (configuration not stated): the inhibition is -2.81%.

On to `COc1ccc(-c2nc(CS(=O)CC(=O)NCc3cccnc3)c(C)o2)cc1OC` (configuration not stated), for which the inhibition is -3.8%.

In the case of `Cc1c(C(=O)OCC(=O)N(CCC#N)c2ccccc2)oc2c1ccc1ccccc12`, the inhibition was 0.74%.

For `COC1(C2=NCCN2)COc2ccccc2O1` (configuration not stated), the inhibition is 1.52%.

`Cc1ccc(-c2nnc(SC(C)C#N)n2N)cc1` (configuration not stated): the inhibition is 2.26%.

For `COc1cc(C(=O)Nc2oc(-c3ccccc3)c(-c3ccccc3)c2C#N)cc(OC)c1OC`, the inhibition is 1.74%.

Take `C=CCNc1ncnc2ccc(Br)cc12`: the inhibition is -2.85%.

Turning to `CS(=O)(=O)NCc1ccc(C(=O)NCc2ccccc2)cc1`, the inhibition was -1.87%.

`O=C(Nc1ccn(Cc2ccc(F)cc2)n1)c1ccncc1`: the inhibition was -2.29%.

On to `CCCN(CCc1ccccc1)C1CCc2c(O)cccc2C1` (configuration not stated), for which the inhibition is -0.71%.

With `CC[C@@H]1Cc2cc(O)ccc2C2=C1c1ccc(O)cc1C[C@H]2CC`, the inhibition is 14.4%.

In the case of `CC(C)(C)c1ccc(NC(=O)NCc2ccco2)cc1`, the inhibition was -5.65%.

With `COc1ccccc1Oc1ccc(S(=O)(=O)Nc2cccnc2)cc1`, the inhibition is -4.43%.

With `Cc1ccc(C2(c3ccc(C)cc3)NC(=O)N(Cc3c(C)noc3C)C2=O)cc1`, the inhibition is 1.01%.

Regarding `CCOC(=O)C1CCCN(Cc2nc(N)nc(Nc3ccc(C)cc3)n2)C1` (configuration not stated), the inhibition was -6.1%.

For `CCCC(=O)N1CCc2[nH]c3ccccc3c2C1`, the inhibition is -3.78%.

As to `O=C(c1ccco1)N1CCN(C(=O)C2CC(c3ccc(Cl)c(Cl)c3)=NO2)CC1` (configuration not stated), the inhibition is -2.91%.

Turning to `Cc1ccc(C(=O)O)cc1S(=O)(=O)NCC1CCCO1` (configuration not stated), the inhibition was 77.4% (active).

In the case of `O=C(CCN1C(=O)c2ccccc2C1=O)NCCN1CCOCC1`, the inhibition was -1.37%.

With `CC1CCN(Cc2nc3c(c(=O)n(C)c(=O)n3C)n2Cc2cccc3ccccc23)CC1`, the inhibition is -1.11%.

For the compound `Cc1cc(Cl)c(S(=O)(=O)NCC2CCCO2)cc1OCC(N)=O` (configuration not stated), the inhibition is -4.41%.

Regarding `CCC1(C)CC(=O)NC1=O` (configuration not stated), the inhibition is 0.1%.

For the compound `CS(=O)(=O)N1CCCC(C(=O)N2CCOCC2)C1` (configuration not stated), the inhibition was -0.69%.

As for `CC(=O)c1ccc(-n2nnnc2SCC(=O)N2CCN(C(=O)c3ccco3)CC2)cc1`, the inhibition was -0.68%.

`CC1CC2C3CCC4=CC(=O)C=C[C@]4(C)[C@@]3(F)[C@@H](O)C[C@]2(C)[C@@]1(O)C(=O)CO` (some centres not stated): the inhibition is 0.93%.

With `O=C(CC1N=C2c3ccccc3N=C(SCc3ccccc3Cl)N2C1=O)NCc1ccco1` (configuration not stated), the inhibition is -7.5%.

Consider `CCCCCC(O)c1cccc(OCc2ccc3ccccc3n2)c1` (configuration not stated), for which the inhibition is 5.96%.

As to `CN(C)c1cc(N)c2ccccc2n1` (tested in a mixture with another compound), the inhibition is -9.07%.

In the case of `Cc1[nH]c2ccccc2c1C(=O)CSCC(=O)O`, the inhibition was -2.89%.

Values taken from PubChem BioAssay AID429 (Emory University Molecular Libraries Screening Center, 2006).
